For 94 compounds, viability results are on record in PubChem BioAssay AID598 (SRMLSC, 2007).

The whole screen tested about 85,000 compounds, of which about 5,100 (6%) were called active. This is one part of a sample in which actives are shown more often than they occur. A number with no mark means an inactive call.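 Rule for the calls: active = viability at or below 40%; inactive = viability above 40%.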

The experiment is described as follows: H69AR cell viability reduction – human, 86K library, primary screen (AID 598).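 Note: multidrug resistant small cell line overexpressing MRP-1 efflux transporter; 100% = mean luminescence of untreated control wells.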 Particulars: H69AR lung tumor viability, ATP luminescence, 72 h; at 10 µM; stronger effect = lower value.
The viability is a read-out of living cells in per cent, often relative to untreated cells. Turning to `COCc1nc2ccccc2n1Cc1ccccc1Br`, the viability was 98.2%. For `COc1ccc(C)cc1S(=O)(=O)Nc1cccc(Cl)c1Cl` the value was 97.3%; for `Cc1cc(C)c2[nH]c(=O)c(C(c3nnnn3Cc3ccc4c(c3)OCO4)N3CCCC3)cc2c1` (centres undefined), 68.1%. To `O=C(CN1C(=O)CC(c2ccccc2)=Nc2ccccc21)NC1CCCCC1` belongs 77.6%. To `CCCc1nc2scc(-c3ccc(C)cc3)c2c(=O)n1N` belongs 46.1%; to `Cc1ccc(C2CC(=O)NC(SCC(=O)OCc3ccccc3)=C2C#N)o1` (centres undefined), 24.4% (active); to `Cc1ccc(-n2ncc3c2ncn2nc(-c4ccco4)nc32)c(C)c1`, 78.6%. Regarding `O=C(NCCN1CCN(Cc2ccccc2)CC1)c1cc2c(=O)[nH]c3ccccc3c2s1`, the viability is 1.91% (active).

For the compound `Cc1ccc(C(=O)N2CCCC2)c(F)c1F`, the viability was 87.4%. For `O=C(Nc1ccc(F)c(Cl)c1)C1CCN(S(=O)(=O)c2cccnc2)CC1` the value was 71.8%. For `CCOc1cc(-c2cc(-c3ccc(OC)cc3)nc(N)c2C#N)ccc1O` the value was 51%; for `c1nnc2c3c4c(sc3ncn12)CCC4`, 39% (active); for `Cc1ccc(/C=N/NC(=O)C2=NNC(c3ccccc3)(c3ccccc3)C2)c(O)c1`, 40.7%. As for `COc1ccccc1Nc1nc(N)nc(CN(C)C2CCCCC2)n1`, the viability was 87.4%. To `COc1cc(OC)c(-n2c(C)cc(C=O)c2C)cc1Cl` belongs 104%; to `Nc1c(-c2ccc(F)cc2)cnn1C1CCS(=O)(=O)C1` (centres undefined), 98%. For `CC/S(CC1CC1(Cl)Cl)=N\S(=O)(=O)c1ccc(C)cc1` (centres undefined) the value was 76.7%; for `O=C(Nc1ccc(Cl)cc1)c1cc2nc(C3CC3)cc(C(F)(F)F)n2n1`, 79.5%.

As for `Cc1cccc(NC(=O)CN2CCCN(S(=O)(=O)c3ccc(Br)s3)CC2)c1`, the viability was 35.9% (active). For `CC(C)n1c(C(O)c2ccccc2)nc2ccccc21` (centres undefined) the value was 104%; for `CC(C)CCNC(=O)Cn1c(=O)oc2cc(S(=O)(=O)N3CC(C)CC(C)C3)ccc21` (centres undefined), 40.8%; for `COc1cccc(OCC(=O)Nc2ccccc2C(N)=O)c1`, 85.5%.

For the compound `Clc1ccc(-n2nnnc2-c2cnc(-c3ccccn3)nc2-c2cccs2)cc1`, the viability was 18.2% (active).

Take `CCCCN1C(=O)/C(=C2/C=CC=CN2C)SC1=S`: the viability is 90.2%. For the compound `Cc1nnc(SCC(=O)NC(=O)NC2CCCC2)n1N`, the viability was 109%. To `O=C(CSc1nc2cccnc2n1Cc1ccccc1)N1CCc2ccccc21` belongs 70.1%; to `Cc1cccc(C)c1NC(=O)CCCSc1nnc(-c2ccco2)n1-c1ccccc1`, 34.3% (active). To `COCCn1c(C)cc(C2=NNC(=Nc3ccc(F)cc3)SC2)c1C` belongs 88.2%. To `CCc1c(C)nc2cc(-c3cccs3)[nH]n2c1=O` belongs 91.8%; to `C=CCOC(=O)C1=C(C)NC(SCC(=O)OCC)=C(C#N)C1c1ccc(C)cc1` (centres undefined), 61.6%; to `O=C(NCc1ccccc1Cl)c1csc2c1CCCCC2`, 97.3%. `Cc1ccc(Cc2c(C)nc3nc(SCC(=O)NCCN4CCOCC4)nn3c2C)cc1`: the viability was 93.9%. For `Cc1cc(C)c(NC(=O)CN2CCOCCOCCOCCOCC2)c(C)c1` the value was 97.2%; for `CCCc1nc(NCc2ccc3c(c2)OCO3)c2nnn(Cc3ccccc3Cl)c2n1`, 24.6% (active). On to `CCn1c(Cc2cccs2)nnc1SCC(=O)c1ccc(C)cc1`, for which the viability is 84.1%.

For the compound `Cn1c(=O)c(=O)n(C)c2cc(S(=O)(=O)NCCc3ccccc3)ccc21`, the viability is 94.1%. To `Cc1ccc(S(=O)(=O)c2c(COC(=O)c3cccc(Cl)c3)c(-c3ccccc3)nn2C)cc1` belongs 87.9%; to `CC1=C/C(=N\OS(=O)(=O)c2ccccc2)C=CC1=O`, 0.69% (active); to `COc1ccc(-c2cn(-c3ccc(C)cc3)c(=O)n2CC(=O)Nc2ccc(OC)c(OC)c2)cc1`, 76.5%. Turning to `Cn1c(=O)c2c(ncn2CC(COCc2ccccc2Cl)OCc2ccccc2Cl)n(C)c1=O` (centres undefined), the viability was 77.7%. Turning to `Cc1cccc(C(=O)N2CCCN(C(=O)c3cccc(C)c3)CC2)c1`, the viability was 94.6%. To `O=C(Nn1cc(C(=O)N2CCN(c3ccccc3F)CC2)c2ccccc2c1=O)c1cnccn1` belongs 34.7% (active). On to `CCn1c(CC(=O)Nc2ccc(C)cc2)nnc1SCC(=O)Nc1nc(C)cs1`, for which the viability was 111%. For `CCCNC(=O)c1ccccc1NC(=O)CSCc1ccc(OC)cc1` the value was 83.9%; for `CCOc1cccc(-n2nnnc2-c2ccc(OC)cc2)c1`, 15.2% (active). As to `COCCNC(=O)Cn1cc(C(=O)c2cccs2)c2ccccc21`, the viability was 88.3%. Regarding `CCc1c(-c2ccccc2)nc(N)c(C#N)c1-c1cccs1`, the viability is 36% (active). As to `CCC(=O)NC(Nc1nc2ccc(C)cc2s1)(C(=O)OC)C(F)(F)F` (centres undefined), the viability is 82.5%. For `COc1ccccc1N1CCN(Cc2nnnn2CCc2ccccc2)CC1` the value was 102%; for `c1ccc(Nc2nc(-c3ccncc3)cs2)nc1`, 86.7%. As to `Cc1ccccc1-n1c(C)cc(/C=C2\NC(=O)NC2=O)c1C`, the viability was 85.6%. Regarding `O=C(CSC1=Nc2ccccc2C2=NC(CC(=O)NCc3ccco3)C(=O)N12)NCc1ccco1` (centres undefined), the viability is 85.9%. On to `CC1(C)CC(CC(=O)O)C(=O)O1` (centres undefined), for which the viability was 98%. For `COc1ccc(/C(N)=N/OC(=O)Oc2ccccc2)cc1` the value was 82.6%; for `N=c1c2c(-c3ccccc3)c(-c3ccccc3)n(Cc3ccccc3)c2ncn1CCCO`, 0.82% (active). Consider `Cc1noc(NS(=O)(=O)c2ccc(N/C=C/C(=O)c3ccccc3)cc2)c1C`, for which the viability was 76.1%. For `COc1cccc(OCc2cc(/C=N/NC(=O)c3nc(Cl)c(Cl)c(N)c3Cl)ccc2OC)c1` the value was 19.7% (active); for `CCCCOC(=O)Cn1c(=N)n(CCN(CC)CC)c2ccccc21`, 91.2%; for `Cc1nn(C(C)CC(=O)O)c(C)c1C` (centres undefined), 98.2%. To `COc1ccc(N2CCN(C(=O)CSc3ncnc4c3cnn4-c3ccc(OC)cc3)CC2)cc1` belongs 89.9%; to `CCOC(=O)c1c(NC(=O)CCl)sc(C(=O)N(CC)CC)c1C`, 2.11% (active); to `CCCCOc1ccc(C(=O)NCc2ccncc2)cc1`, 78.5%. To `Cc1cccc(N2CCN(S(=O)(=O)c3ccc4[nH]c(=O)c(=O)[nH]c4c3)CC2C)c1` (centres undefined) belongs 98.9%; to `Cc1nnc(SCC(=O)NCc2ccccc2)s1`, 96.4%; to `OC(CNCC1CCCO1)Cn1c2ccc(Br)cc2c2cc(Br)ccc21` (centres undefined), 1.09% (active).

For `COCCn1c(=S)[nH]c2cc(C(=O)NCCc3ccc(OC)c(OC)c3)ccc2c1=O`, the viability is 78.1%. For the compound `O=c1[nH][nH]c(C(F)(F)F)c1C=NCc1ccccc1Cl`, the viability was 81.2%.

On to `COCCNS(=O)(=O)c1cc(Br)ccc1OC`, for which the viability is 106%. To `CC(C)C(NC(=O)c1ccc(Cl)cc1)C(=O)O` (centres undefined) belongs 111%.

Consider `Cc1cccc(-n2nc3c(c2NC(=O)c2ccc(Br)o2)CSC3)c1C`, for which the viability is 59.7%. For `COC(=O)Cn1nc(-c2ccccc2)c2cc(Cl)ccc21` the value was 98.3%; for `Cc1[nH]n(-c2ccc([N+](=O)[O-])cc2)c(=O)c1C=NCCN1CCN(C(=O)c2ccccc2F)CC1`, 39.4% (active). For `CCOC(=O)c1ccc(COC(=O)CCc2nc(-c3ccccc3)c(-c3ccccc3)o2)cc1` the value was 71.5%; for `CCN(CC)C(=O)CN(c1cccc(OC)c1)S(=O)(=O)c1ccc(C)cc1`, 82.3%. Consider `Cc1nn(Cc2ccccc2)c2c1C(c1ccccc1)C(C#N)=C(N)O2` (centres undefined), for which the viability is 76.3%. As for `Cc1cc(C)n(-c2nc(SCC(=O)N3CCCC3)c3c4c(sc3n2)CCCC4)n1`, the viability was 57.6%.

`CSc1ccc(-c2c(C#N)c(N)nc3c2c(C)nn3-c2ccccc2)cc1`: the viability is 57.5%. Regarding `Cc1nnc(NC(=O)CSc2nccn2-c2cccc(C)c2C)s1`, the viability was 29.5% (active). To `CCOc1ccc(C(O)Cn2c(=N)n(CCN3CCCCC3)c3ccccc32)cc1` (centres undefined) belongs 44.7%. To `CCC(=O)Nc1ccc(C(=O)Nc2cccc(OC)c2)cc1` belongs 64.6%; to `CN1C(=O)C(CC(N)=O)N(NC(=O)c2ccc(Cl)cc2)C1=S` (centres undefined), 98%; to `O=C(N/N=C/C=C/c1ccccc1)C1CC1(c1ccccc1)c1ccccc1` (centres undefined), 98.1%.

On to `Cc1nc2ccc(C(=O)N3CCN(c4ccccc4)CC3)cc2s1`, for which the viability was 91.5%. For `O=C(NCC1CCC(C(=O)O)CC1)OCc1ccccc1` (centres undefined) the value was 98.5%. To `O=C1NC(Nc2nc3ccccc3s2)(C(F)(F)F)C(=O)N1C1CCCCC1` (centres undefined) belongs 13.4% (active). As for `C=CCn1c(N)c(S(=O)(=O)c2cccs2)c2nc3ccccc3nc21`, the viability was 76.4%. For `O=c1c2ccccc2nnn1CSc1nc2sc3c(c2c(=O)n1CC1CCCO1)CCC3` (centres undefined) the value was 54.9%; for `Cc1nn(-c2ccccc2)c2sc(C(=O)N(Cc3ccco3)C(C)C(=O)NC(C)(C)C)cc12` (centres undefined), 7.03% (active); for `CC(C)(C)n1nnnc1C(c1ccc(F)cc1)N1CCN(Cc2ccc3c(c2)OCO3)CC1` (centres undefined), 81.2%. For the compound `COCCOC(=O)C1=C(C)N=c2s/c(=C\c3cccs3)c(=O)n2C1c1cccs1` (centres undefined), the viability is 80.7%.

For `CCc1ccc(CNC(=O)CCc2nc(-c3cccs3)no2)cc1`, the viability is 98.2%. To `Cc1ccc(O/C=C2\OC(=O)c3ccccc32)cc1` belongs 89.6%. In the case of `CCN(CC)Cc1cc(C(C)=O)ccc1O`, the viability is 98.5%.

On to `CCOC(=O)c1sc(NC(=O)CCN2CCOCC2)c(C(=O)OCC)c1C`, for which the viability was 45.7%.
